Compound activity as filed in PubChem.
ELG1 repair inh = blocks ELG1-dependent DNA repair in HEK293T cells | HEK293T ELG1-luciferase reporter, luminescence, 16 h; DNA damage induced by 5-fluorouridine | Potency, µM (titrated, usually from 46.1 µM), actives largely listed as inhibitors | 2.3% of 330,000 active | AID 504467; also: nearly all actives have a fitted effect of over 55% in size
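Quantitative HTS, concentration-response format. 2,000 cells/well co-treated with 5-fluorouridine and compound, 16 hr in 5% CO2 at 37 °C; ONE-Glo luminescence read after 30 min.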
NPC1 prom act = activates the NPC1 promoter; Huh7 NPC1 promoter luciferase reporter, 24 h; 2.4% of 320,000 active; AID 485313; Potency, µM (highest dose often 9.22 µM), actives largely listed as activators; also: nearly all actives have a fitted effect of over 60% in size
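Luminescence read-out of NPC1 promoter-driven luciferase in stably transfected Huh7 cells; compounds delivered in DMSO and left 24 h at 37C, 5% CO2, qHTS titration format.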
FLuc counter = inhibits or activates purified firefly luciferase, miR-21 counter-screen; P08659; purified FLuc, Km substrates, luminescence inhibition; Potency, µM (titrated, usually from 57.5 µM), hits mostly inhibitors; 6.9% of 360,000 active; AID 588342; also: nearly all actives have a fitted effect of over 55% in size
Target sequence (P08659 whole entry, looked up): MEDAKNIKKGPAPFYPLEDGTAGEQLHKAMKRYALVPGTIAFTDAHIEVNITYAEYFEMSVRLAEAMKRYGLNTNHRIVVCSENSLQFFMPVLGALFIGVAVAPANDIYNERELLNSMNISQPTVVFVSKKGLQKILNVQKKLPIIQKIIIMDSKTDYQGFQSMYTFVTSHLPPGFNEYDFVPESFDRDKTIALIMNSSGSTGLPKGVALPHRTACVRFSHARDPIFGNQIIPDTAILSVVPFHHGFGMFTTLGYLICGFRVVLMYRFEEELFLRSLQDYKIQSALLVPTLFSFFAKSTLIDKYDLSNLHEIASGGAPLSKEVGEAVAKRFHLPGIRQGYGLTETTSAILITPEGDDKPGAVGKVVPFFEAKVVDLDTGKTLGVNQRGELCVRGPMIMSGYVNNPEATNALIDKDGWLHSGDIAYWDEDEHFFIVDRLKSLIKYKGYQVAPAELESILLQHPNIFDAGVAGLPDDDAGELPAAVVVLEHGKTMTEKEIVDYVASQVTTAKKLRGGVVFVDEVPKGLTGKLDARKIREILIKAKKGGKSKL
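Purified P. pyralis luciferase (10nM final) with 10uM D-luciferin and 10uM ATP (Km levels) in 50mM Tris acetate pH 7.5, 10mM Mg acetate, 0.01% Tween-20, 0.05% BSA; qHTS 6-point titration, ~60 µM downward; luminescence read.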
Rab9 prom act = Rab9 promoter activation | Potency, µM (highest dose often 9.22 µM), actives largely listed as activators | Huh7 Rab9 promoter-luciferase reporter, luminescence, 24 h | 2.8% of 320,000 active; also: nearly all actives have a fitted effect of over 60% in size
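Luminescence from Amplite-detected luciferase (10 minutes, ambient) reports Rab9 promoter activation. Before that, stable Rab9-luciferase Huh7 cells (1500/well, reduced-serum OP-MEM I plus 10% FBS) were exposed to compound for 24 hours at 37C.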
ELG1 genotox = genotoxicity induction in ELG1-luciferase HEK293T cells; 1.3% of 330,000 active; Potency, µM (doses to about 46 µM), usual class: activators; HEK293T ELG1-luciferase reporter, luminescence, 16 h; also: nearly all actives have a fitted effect of over 60% in size
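Cells (2,000/well) expressing the ELG1-luciferase fusion are dosed by pin tool and kept 16 hr at 37 °C, 5% CO2. Signal comes from ONE-Glo luciferase reagent after 30 min at room temperature.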
SMN2 splice enh = SMN2 splice variant enhancement | 2.8% of 210,000 active | HEK293 SMN2-luciferase splicing reporter, luminescence, 30-36 h | Potency, µM (doses to about 46.1 µM), usual class: activators; also: nearly all actives have a fitted effect of over 55% in size
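HEK293 cells carry an SMN2 […]–luciferase reporter in which exon 7 inclusion puts luciferase in frame. Cells were plated 10-12 h before compound addition, then incubated 30-36 h at 37C. ONE-Glo luminescence was read; sodium butyrate at 4.5 mM final served as control.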
A number is an active result; [ ] = remark or other dose. Most compounds without a hit are left out; they make up all but 9.3% or so of the library. Calls follow the shape of the dose curve; as a rule, active = well fitted curve in the direction sought with a large enough effect; inconclusive = small, poorly fitted or top-dose-only effect, or another doubt; inactive = no such curve, though single readings can be large; an effect the other way counts as inactive or inconclusive.

Results for COc1cccc(-c2nc3ccc([N+](=O)[O-])cc3o2)c1 ?
ELG1 repair inh: inconclusive; NPC1 prom act: inconclusive; FLuc counter: 1.5µM; Rab9 prom act: 2.2µM; ELG1 genotox: inconclusive; SMN2 splice enh: 16µM

Results for COc1ccc(-c2cn3c(n2)sc2cc(C(=O)Nc4ccc(F)cc4Cl)ccc23)cc1 ?
FLuc counter: 19µM; SMN2 splice enh: inconclusive

What do the screens show for `CCCCC/C=C\C\C=C/C=C/C=C/[C@@H](SC[C@H](N)C(=O)O)[C@@H](O)CCCC(=O)O`?
SMN2 splice enh: inactive

Results for C=CCOc1c(CNc2ccc(C(=O)O)cc2)cccc1OC ?
ELG1 repair inh: inactive; NPC1 prom act: inactive; FLuc counter: inactive; Rab9 prom act: inactive; ELG1 genotox: inactive; SMN2 splice enh: inconclusive

How did O=C(COC(=O)c1cccc(Br)c1)NCCNC(=O)COC(=O)c1cccc(Br)c1 do in these assays?
ELG1 repair inh: 6.51µM; NPC1 prom act: inactive; FLuc counter: inactive; Rab9 prom act: inactive; ELG1 genotox: inactive

What do the screens show for `CCC(C)NS(=O)(=O)c1ccc(OCC(=O)Nc2ccc3c(c2)OCCO3)cc1` (stereo unspecified)?
ELG1 repair inh: inactive; NPC1 prom act: inactive; FLuc counter: inactive; Rab9 prom act: inactive; ELG1 genotox: inactive; SMN2 splice enh: inactive

Results for COC(=O)c1ccc(NC(=S)NC2CC3CCC2C3)cc1 (stereo unspecified) ?
ELG1 repair inh: inconclusive; NPC1 prom act: inactive; FLuc counter: 21µM; Rab9 prom act: inactive; ELG1 genotox: inactive; SMN2 splice enh: inconclusive

What do the screens show for `COc1ccc(OCC(=O)OCc2cc(=O)n3cc(C)sc3n2)cc1`?
FLuc counter: inactive

Results for O=c1oc2ccccc2cc1-c1csc(Nc2nc3c(F)cccc3s2)n1 ?
ELG1 repair inh: inconclusive; NPC1 prom act: inactive; FLuc counter: inactive; Rab9 prom act: inactive; ELG1 genotox: inactive; SMN2 splice enh: inactive

How did CCCCC(=O)c1c(O)c2ccccc2oc1=O do in these assays?
ELG1 repair inh: inconclusive; NPC1 prom act: inactive; FLuc counter: inconclusive; Rab9 prom act: inactive; ELG1 genotox: inactive; SMN2 splice enh: inactive

Results for COc1ccc(/C=N/NC(=O)c2ccc(-n3cnnn3)cc2)cc1 ?
ELG1 repair inh: inactive; NPC1 prom act: inactive; FLuc counter: 11µM; Rab9 prom act: inactive; ELG1 genotox: inactive

Results for Cc1ccc(CN2CCCn3nc(C(=O)NC(C)C)cc3C2=O)cc1 ?
FLuc counter: inactive

How did CN1CCN(C2=Nc3cc(F)ccc3Cc3ccccc32)CC1 do in these assays?
NPC1 prom act: inactive; FLuc counter: inactive; Rab9 prom act: inactive; SMN2 splice enh: inactive

Results for C/C(=N\NC(=O)CN(c1ccccc1)S(C)(=O)=O)c1ccccc1O ?
ELG1 repair inh: 16.4µM; NPC1 prom act: inactive; FLuc counter: inactive; Rab9 prom act: inactive; ELG1 genotox: inactive; SMN2 splice enh: inactive

What do the screens show for `Cc1ccc(OCC(=O)Nc2ccccc2-c2ccccc2)cc1`?
ELG1 repair inh: inactive; NPC1 prom act: inconclusive; FLuc counter: 15µM; Rab9 prom act: inconclusive; ELG1 genotox: inconclusive; SMN2 splice enh: inconclusive

Results for Cc1ccc(C(=O)Nc2ccc(C(F)(F)F)n(C)c2=O)cc1 ?
ELG1 repair inh: inconclusive; NPC1 prom act: inactive; FLuc counter: 4.3µM; Rab9 prom act: 3.2µM; ELG1 genotox: inconclusive; SMN2 splice enh: 22µM

How did CCCCCOC(=O)c1[nH]c2c(c1C)C(=O)C(C(=O)OC)C(C)C2 (stereo unspecified) do in these assays?
ELG1 repair inh: inactive; NPC1 prom act: inactive; FLuc counter: 11µM; Rab9 prom act: inconclusive; ELG1 genotox: inactive; SMN2 splice enh: inactive

How did O=C(O)c1cc(NC(=O)c2ccccc2F)cc(NC(=O)c2ccccc2F)c1 do in these assays?
ELG1 repair inh: inactive; NPC1 prom act: inactive; FLuc counter: inactive; Rab9 prom act: inactive; ELG1 genotox: inactive

Results for Cc1ccc(CNC(=O)CNS(=O)(=O)c2ccc(Br)s2)cc1 ?
ELG1 repair inh: inactive; NPC1 prom act: inactive; FLuc counter: inactive; Rab9 prom act: inactive; ELG1 genotox: inactive

Results for CCCn1c(-c2ccc(F)cc2)nc2c(NC(C)CN(C)C)nc(C)nc21 (stereo unspecified) ?
SMN2 splice enh: inactive

Results for CCOc1ccc(OCC)c(-n2cnnn2)c1 ?
FLuc counter: inactive; SMN2 splice enh: inactive

Results for Cc1cccc(C(=O)c2c(N)sc3c2CCC(C)C3)c1 (stereo unspecified) ?
ELG1 repair inh: inconclusive; NPC1 prom act: inconclusive; FLuc counter: 21µM; Rab9 prom act: inconclusive; ELG1 genotox: inconclusive

How did COc1ccc(C(=O)O)cc1NC(=S)NC(=O)/C=C/c1ccc(C(C)C)cc1 do in these assays?
ELG1 repair inh: inactive; NPC1 prom act: inactive; FLuc counter: 11µM; Rab9 prom act: inactive; ELG1 genotox: inactive

What do the screens show for `COc1ccc(CSc2nnc(SCc3ccc([N+](=O)[O-])cc3)s2)cc1`?
ELG1 repair inh: inactive; NPC1 prom act: inactive; FLuc counter: inactive; Rab9 prom act: inactive; ELG1 genotox: inactive; SMN2 splice enh: inactive

Results for Cc1ccc(N(C)S(=O)(=O)c2cc(-c3cnc(C4CC4)o3)ccc2C)cc1 ?
ELG1 repair inh: 16µM; NPC1 prom act: inactive; FLuc counter: inactive; Rab9 prom act: inactive; ELG1 genotox: inactive

How did CCc1nc2ccccc2n1Cc1ccc(OC)c(OC)c1 do in these assays?
ELG1 repair inh: inactive; NPC1 prom act: inactive; FLuc counter: inactive; Rab9 prom act: inactive; ELG1 genotox: inactive; SMN2 splice enh: inactive

Results for COCCn1c(C)cc(C(=O)CN2C(=O)NC3(CCCCCCC3)C2=O)c1C ?
ELG1 repair inh: inconclusive; NPC1 prom act: 3.16µM; FLuc counter: 15.1µM; Rab9 prom act: 3.98µM; ELG1 genotox: inconclusive; SMN2 splice enh: inconclusive

Results for Cc1cc(C(=O)Nc2nnc(C3CCCCC3)s2)no1 ?
FLuc counter: inconclusive; SMN2 splice enh: inactive

How did O=C(Nc1ccccc1C(=O)O)c1cccc(NC(=O)c2ccccc2Br)c1 do in these assays?
ELG1 repair inh: inactive; NPC1 prom act: inactive; FLuc counter: 24µM; Rab9 prom act: inactive; ELG1 genotox: inactive

What do the screens show for `CNC(=O)C1CCC(Cn2c(=O)c3sccc3n(CC(=O)NCc3ccc(OC)cc3)c2=O)CC1` (stereo unspecified)?
FLuc counter: inactive

What do the screens show for `CCOC(=O)C1(N(CC)CC)Sc2cc(C)ccc2NC1=O` (stereo unspecified)?
ELG1 repair inh: inactive; NPC1 prom act: inactive; FLuc counter: inactive; Rab9 prom act: inactive; ELG1 genotox: inactive; SMN2 splice enh: inactive
